Data as given in PubChem BioAssay (NCATS).
Results filed as inconclusive are left out. Values without a mark were called inactive. The source made the active and inactive calls. Calls come from the whole dose curve; as a rule, active = well fitted inhibition curve with a large enough effect; inconclusive = small, poorly fitted or top-dose-only effect; inactive = flat fitted curve, though single readings scatter.

Test system: Zika virus NS2B-NS3 protease
Test: Primary screen GU AMC qHTS for Zika virus inhibitors (AID 1347154);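 note: 0% = no-inhibitor control and -100% = no-enzyme control; nearly all actives have a fitted effect of over 70% in size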
Conditions: Zika NS2B-NS3 unlinked protease, AMC fluorogenic substrate; series mostly up to 54.1 µM; activity change, negative = inhibition: at the top concentration
Procedure, shortened: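 Fluorogenic AMC-substrate cleavage by noncovalent NS2B-NS3 protease complex (25 nM, pH 8.0 Tris buffer with Tween 20) followed for 15 minutes at room temperature (~20% conversion). Percent inhibition from ex340/em450 signal change, fitted by 4-parameter Hill equation.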

SMILES | activity change, negative = inhibition | Potency
CCCC(O)C(CC)CO (configuration not stated) | -2.12% | 
Cc1c(NC(=O)c2cccnc2)c(=O)n(-c2ccccc2)n1C | -4.3% | 
CN1CCCN=C1COC(=O)C(O)(c1ccccc1)C1CCCCC1 (configuration not stated) | -4.75% | 
O=C(O)CCCCC1CCSS1 (configuration not stated) | 4.5% | 
CCCCCCCCCCOc1cc2c(=O)c(C(=O)OCC)c[nH]c2cc1OCC | -1.56% [at 4.99 µM] | 
CC(CN(C)C)C(C)(O)Cc1ccc(Cl)cc1 (configuration not stated) | -7.44% | 
Cc1c(C(=O)NCCO)[n+](=O)c2ccccc2n1[O-] | -5.63% | 
CCS(=O)(=O)CCn1c([N+](=O)[O-])cnc1C | -3.48% | 
Cc1c(NC(C)C)c(=O)n(-c2ccccc2)n1C | -5.25% | 
CC(C)=CCC[C@@](C)(O)[C@H]1CC=C(C)CC1 | 0.714% | 
CN(C/C=C/C#CC(C)(C)C)Cc1cccc2ccccc12 | -13.4% | 
O=c1[nH]c(=O)n([C@H]2C[C@H](O)[C@@H](CO)O2)cc1I | -0.616% | 
Cc1ncc(CO)c(CN)c1O | -11.9% | 
C1CCN2C[C@@H]3C[C@@H](CN4CCCC[C@@H]34)[C@H]2C1 | 4.22% | 
O=C(O)c1ccccc1C(=O)Nc1ccc(S(=O)(=O)Nc2nccs2)cc1 | -2.27% | 
CC(=O)N[C@@H](CC(C)C)C(=O)O | -1.25% | 
OC(CCN1CCCC1)(c1ccccc1)C1CCCCC1 (configuration not stated) | -0.475% | 
O=C(Cn1ccnc1[N+](=O)[O-])NCCO | -2.36% | 
c1ccc2[nH]ccc2c1 | -0.191% | 

SMILES | activity change, negative = inhibition | Potency
CCc1cccc(CC)c1NC(=O)CN(CC(=O)O)CC(=O)O | 2.38% | 
CC(C)NC[C@@H](O)COc1ccc(CC(N)=O)cc1 | -3.99% | 
COc1ccc(NS(=O)(=O)c2ccc(N)cc2)nn1 | -2.86% | 
CCCNC(C)C(=O)Nc1c(C)csc1C(=O)OC (configuration not stated) | -1.74% | 
Cn1cc(C(=O)[C@@H]2CCc3nc[nH]c3C2)c2ccccc21 | 1.2% | 
C=CCOc1ccccc1OCC(O)CNC(C)C (configuration not stated) | -2.79% | 
O=C(O)/C=C/c1ccc(Cn2ccnc2)cc1 | 2.41% | 
N[C@@H](Cc1ccc(O)cc1)C(=O)O | 5.3% [at 6.83 µM] | 
C[N+](C)(C)CC(O)CC(=O)[O-] (configuration not stated) | -0.987% | 
CCC(C)(CN(C)C)OC(=O)c1ccccc1 (configuration not stated) | -0.189% | 
Nc1ccc(S(=O)(=O)c2ccc(N)cc2)cc1 | -2.42% | 
C=CCN1C[C@H](C(=O)N(CCCN(C)C)C(=O)NCC)C[C@@H]2c3cccc4[nH]cc(c34)C[C@H]21 |  | inactive
CC[C@H](C)[C@H](N)C(=O)O | 9.44% | 
CC(=O)Oc1cccc(O)c1 | -1.48% | 
NC(=O)CC[C@@H](N)C(=O)O | 3.92% | 
Nc1ccc(C(=O)Oc2ccccc2)c(O)c1 | -3.07% | 
CC(=O)OC[C@H]1O[C@@](COC(C)=O)(O[C@H]2O[C@H](COC(C)=O)[C@@H](OC(C)=O)[C@H](OC(C)=O)[C@H]2OC(C)=O)[C@@H](OC(C)=O)[C@@H]1OC(C)=O | 3.34% | 
CN[C@@H]1[C@H](O)[C@H](NC)[C@H]2O[C@@]3(O)C(=O)C[C@@H](C)O[C@H]3O[C@@H]2[C@H]1O | -3.26% | 
